Measured values from publication PMC8222333, “AsCas12a ultra nuclease facilitates the rapid generation of therapeutic cell medicines”.
Numbering of substitutions follows the chain as printed.

B1: CAGC (dsDNA)
DNA 1: GCTATCTAGTGCTCAGTACGCACTGCAGCAGGAAACTTCTGGCAGGACCAGGTCATGAGATCGGAAGAGCACACGTCTGAACTCCAGTCA
DNA 2: TGACTGGAGTTCAGACGTGTGCTCTTCCGATCTCATGACCTGGTCCTGCCAGAAGTTTCCTGCTGCAGTGCGTACTGAGCACTAGATAGC
RNA: AAUUUCUACUCUUGUAGAUAGGAAACUUCUGGCAGGACC
B2: CAGT (dsDNA)
DNA 1: B1 DNA 1 with C29T
DNA 2: B1 DNA 2 with G62A
RNA: B1 RNA
B3: CCAA (dsDNA)
DNA 1: B1 DNA 1 with A27C, G28A, C29A
DNA 2: B1 DNA 2 with G62T, C63T, T64G
RNA: B1 RNA
B4: CGAA (dsDNA)
DNA 1: B1 DNA 1 with A27G, G28A, C29A
DNA 2: B1 DNA 2 with G62T, C63T, T64C
RNA: B1 RNA
B5: CCAT (dsDNA)
DNA 1: B1 DNA 1 with A27C, G28A, C29T
DNA 2: B1 DNA 2 with G62A, C63T, T64G
RNA: B1 RNA
B6: CGCA (dsDNA)
DNA 1: B1 DNA 1 with A27G, G28C, C29A
DNA 2: B1 DNA 2 with G62T, C63G, T64C
RNA: B1 RNA
B7: CCGA (dsDNA)
DNA 1: B1 DNA 1 with A27C, C29A
DNA 2: B1 DNA 2 with G62T, T64G
RNA: B1 RNA
B8: CCGT (dsDNA)
DNA 1: B1 DNA 1 with A27C, C29T
DNA 2: B1 DNA 2 with G62A, T64G
RNA: B1 RNA
B9: CAGG (dsDNA)
DNA 1: B1 DNA 1 with C29G
DNA 2: B1 DNA 2 with G62C
RNA: B1 RNA
B10: CATT (dsDNA)
DNA 1: B1 DNA 1 with G28T, C29T
DNA 2: B1 DNA 2 with G62A, C63A
RNA: B1 RNA
B11: CGAT (dsDNA)
DNA 1: B1 DNA 1 with A27G, G28A, C29T
DNA 2: B1 DNA 2 with G62A, C63T, T64C
RNA: B1 RNA
B12: CCAG (dsDNA)
DNA 1: B1 DNA 1 with A27C, G28A, C29G
DNA 2: B1 DNA 2 with G62C, C63T, T64G
RNA: B1 RNA
B13: CGAG (dsDNA)
DNA 1: B1 DNA 1 with A27G, G28A, C29G
DNA 2: B1 DNA 2 with G62C, C63T, T64C
RNA: B1 RNA
B14: CCAC (dsDNA)
DNA 1: B1 DNA 1 with A27C, G28A
DNA 2: B1 DNA 2 with C63T, T64G
RNA: B1 RNA
B15: CGAC (dsDNA)
DNA 1: B1 DNA 1 with A27G, G28A
DNA 2: B1 DNA 2 with C63T, T64C
RNA: B1 RNA
B16: CCGC (dsDNA)
DNA 1: B1 DNA 1 with A27C
DNA 2: B1 DNA 2 with T64G
RNA: B1 RNA
B17: CCCT (dsDNA)
DNA 1: B1 DNA 1 with A27C, G28C, C29T
DNA 2: B1 DNA 2 with G62A, C63G, T64G
RNA: B1 RNA

molecular target: dAsCas12a S542R (Acidaminococcus sp., UniProt U2UMQ6 1-1307, S542R;D908A;E993A;D1235A); assay: Spec-seq (native PAGE EMSA with sequencing of bound and unbound); 25 mM Tris-HCl pH 7.4, 150 mM KCl, 5 mM MgCl2, 10% glycerol, 1 mM DTT, 40 ng/uL salmon sperm DNA; 400 nM Cas12a, 480 nM crRNA, 50 nM library, 37 C 1 h; native PAGE at room temperature; high values mean tight binding; settings: protein: recombinant
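Also: relative affinity from the bound to unbound sequence frequency ratio in Spec-seq.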

| Binder | binding signal |
| --- | --- |
| B1 | -8.95 lnKA |
| B2 | -8.61 lnKA |
| B3 | -8.66 lnKA |
| B4 | -8.66 lnKA |
| B5 | -8.87 lnKA |
| B6 | -8.48 lnKA |
| B7 | -8.62 lnKA |
| B8 | -8.47 lnKA |
| B9 | -8.98 lnKA |
| B10 | -8.56 lnKA |
| B11 | -8.8 lnKA |
| B12 | -8.95 lnKA |
| B13 | -8.83 lnKA |
| B14 | -8.4 lnKA |
| B15 | -8.8 lnKA |
| B16 | -8.39 lnKA |
| B17 | -7.57 lnKA |

molecular target: d-enCas12a (Acidaminococcus sp., UniProt U2UMQ6 1-1307, E174R;S542R;K548R;D908A;E993A;D1235A); assay: as above; settings: protein: recombinant

| Binder | binding signal |
| --- | --- |
| B1 | -5.94 lnKA |
| B2 | -5.67 lnKA |
| B3 | -5.83 lnKA |
| B4 | -5.81 lnKA |
| B5 | -5.81 lnKA |
| B6 | -2.19 lnKA |
| B7 | -5.74 lnKA |
| B8 | -5.88 lnKA |
| B9 | -5.82 lnKA |
| B10 | -5.39 lnKA |
| B11 | -5.8 lnKA |
| B12 | -5.72 lnKA |
| B13 | -5.83 lnKA |
| B14 | -5.65 lnKA |
| B15 | -5.58 lnKA |
| B16 | -5.85 lnKA |
| B17 | -5.17 lnKA |

molecular target: d-enCas12a-Ultra (Acidaminococcus sp., UniProt U2UMQ6 1-1307, E174R;S542R;K548R;M537R;F870L;D908A;E993A;D1235A); assay: as above; settings: protein: recombinant

| Binder | binding signal |
| --- | --- |
| B1 | -3.45 lnKA |
| B2 | -3.37 lnKA |
| B3 | -3.39 lnKA |
| B4 | -3.32 lnKA |
| B5 | -3.45 lnKA |
| B6 | -0.537 lnKA |
| B7 | -3.44 lnKA |
| B8 | -3.38 lnKA |
| B9 | -3.56 lnKA |
| B10 | -2.95 lnKA |
| B11 | -3.4 lnKA |
| B12 | -3.45 lnKA |
| B13 | -3.31 lnKA |
| B14 | -3.37 lnKA |
| B15 | -2.94 lnKA |
| B16 | -3.33 lnKA |
| B17 | -1.7 lnKA |
